The record followed here is PubChem BioAssay AID652039 (The Scripps Research Institute Molecular Screening Center, 2013).

About 3,300 (0.89%) of roughly 370,000 compounds were called active. This is one part of a sample in which actives are shown more often than they occur. A number with no mark means an inactive call.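 The calls were made as follows: active = activation above the mean of all tested compounds plus 3 SD, computed per campaign excluding outliers beyond control limits (cut at about 13% in these data); inactive = the rest.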

In this assay the target is Kallikrein-7 (Homo sapiens) (UniProt P49862). Description: proKLK7 zymogen activators, primary screen, biochemical, fluorescence intensity (AID 652039). The conditions noted are these: purified proKLK7, EDANS-DABCYL substrate fluorescence; at 7 µM; hits give high values.
Kallikrein-7 (Homo sapiens), sequence (P49862 whole entry, looked up): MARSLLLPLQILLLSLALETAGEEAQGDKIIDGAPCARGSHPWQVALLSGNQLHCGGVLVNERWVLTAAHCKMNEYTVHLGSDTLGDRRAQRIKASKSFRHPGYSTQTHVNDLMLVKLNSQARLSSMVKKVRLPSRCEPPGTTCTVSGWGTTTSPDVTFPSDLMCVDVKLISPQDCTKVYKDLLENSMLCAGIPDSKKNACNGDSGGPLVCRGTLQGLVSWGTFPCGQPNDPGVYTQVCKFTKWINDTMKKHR
Consider `COc1cccc(-c2nc3ccc(N4CCN(C)CC4)cc3[nH]2)c1`, for which the activation was 68.7% (active).
In the case of `Cc1cc(N2CCNC[C@@H]2C)ccc1N1CC[C@H](O)C1` it was 1.32%.
The figure for `C[C@H]1CN([C@@H](C)CO)C(=O)CCCn2nncc2CO[C@H]1CN(C)C(=O)Oc1ccccc1` is -0.02%.
In the case of `COc1cc(Cn2c(N)c(C(=O)NCc3ccco3)c3nc4ccccc4nc32)cc(OC)c1OC` it was -1.84%; in that of `Cc1ccccc1CCC[C@@H](CC1CCCCC1)CN(C)C(=O)Oc1ccccc1`, 0.38%.
Take `Brc1ccc2c(c1)CNCc1cnnn1-2`: the activation is 0.31%.
`COc1ccc2c(c1)[C@@]13CCCCC1[C@@H](C2)NCC3` (stereo not given in full): the activation is 0.08%.
In the case of `COC(=O)COc1cc(C)cc2oc(=O)c3c(c12)CCCC3` it was 14.7% (active).
For `CCOc1ccc(-c2cc(C)[n+](CCN(CC)CC)c(-c3ccc(OCC)cc3)c2)cc1`, the activation was 44.7% (active).
In the case of `COc1cc(OC)cc(C(=O)NCCN2CCC3(CC2)C(=O)NCN3c2ccccc2)c1` it was 0.06%.
The figure for `O=S(=O)(c1ccccc1)N1CCC2CCNC2C1` (stereo not given) is -0.08%; for `COc1ccc(C(=O)CC2C(=O)N(C)C(=O)N(C)C2=O)cc1` it is -0.07%; for `COP(=O)(Sc1ccccc1)C(Cc1ccccc1)NC(=O)OCc1ccccc1` (stereo not given) it is 0.08%.
In the case of `Cc1nc2ccc(N3CCN(C)CC3)cc2nc1C` it was 83.6% (active); in that of `CS(=O)(=O)N1CCC2CCNC2C1` (stereo not given), -0.49%; in that of `O=C(OCCN1CCOCC1)C1(c2ccccc2)CCCC1`, 0.22%.
`c1ccc(CCN2CCC3(CC2)OCCO3)cc1`: the activation was 0.24%.
For `CCN(CC)C(=O)[C@@H]1C=C2c3cccc4[nH]c(Br)c(c34)C[C@H]2N(C)C1`, the activation is -1.09%.
The figure for `COc1ccccc1C1=NCc2nnc(CSC)n2-c2ccc(Cl)cc21` is -0.06%; for `COc1ccc(-c2nn(CCC#N)cc2C(=O)O)cc1` it is -0.57%.
In the case of `CCC(C)NC1(c2ccccc2)CCCCC1` (stereo not given) it was 0.13%; in that of `CCOC(=O)c1c(N)n(CCN2CCOCC2)c2nc3ccccc3nc12`, 27.2% (active).
For `Cc1cc(OCc2cc(C(=O)O)oc2C)c2c3c(c(=O)oc2c1)CCCC3`, the activation was 9.69%.
In the case of `c1ccc2sc(C3CCCNC3)nc2c1` (stereo not given), the activation is 0.61%.
In the case of `Clc1ccc([C@@H]2CC3CCC2N3)cn1` (stereo not given in full) it was 0.62%.
